# Source: PubChem (The Scripps Research Institute Molecular Screening Center)
# MITF primary – inhibitors of human MITF; AID 1259374; inhibition, % at 2.6 µM; actives 0.91% (n = 650,000); AlphaScreen MITF homodimerization, bead proximity signal; O75030; in the data active = inhibition above about 50%;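 also: 0% = vehicle wells with protein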
# Target sequence (O75030 whole entry, looked up): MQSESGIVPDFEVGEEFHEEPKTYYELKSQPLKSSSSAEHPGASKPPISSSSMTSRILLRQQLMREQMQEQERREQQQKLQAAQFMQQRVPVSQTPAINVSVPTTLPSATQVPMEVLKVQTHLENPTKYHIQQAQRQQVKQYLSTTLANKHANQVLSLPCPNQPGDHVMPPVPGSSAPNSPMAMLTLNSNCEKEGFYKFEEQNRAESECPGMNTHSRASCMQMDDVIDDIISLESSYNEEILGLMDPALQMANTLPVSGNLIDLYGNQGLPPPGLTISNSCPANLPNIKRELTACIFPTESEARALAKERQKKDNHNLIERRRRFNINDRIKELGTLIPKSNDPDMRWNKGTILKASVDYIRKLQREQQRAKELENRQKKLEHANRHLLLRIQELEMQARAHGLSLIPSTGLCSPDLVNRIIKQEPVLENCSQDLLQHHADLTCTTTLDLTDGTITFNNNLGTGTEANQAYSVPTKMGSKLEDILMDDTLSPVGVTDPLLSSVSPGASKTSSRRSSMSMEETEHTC
# FBW7 activator – human FBW7 E3 ligase activation, primary screen; AlphaScreen FBW7–phospho-cyclin E peptide binding, activator screen; normalized activity (activation), % at 26.1 µM; actives 0.13% (n = 650,000); AID 1259310; in the data active = normalized activity above about 1.9%;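 also: purified mutant Fbw7 with reduced substrate affinity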
# TEAD-YAP block – TEAD-YAP interaction inhibition. HEK-TIYL cells, TEAD-Gal4/YAP UAS-luciferase luminescence. inhibition, % at 9.12 µM. actives 1.4% (n = 640,000); in the data active = inhibition above about 32%;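 also: 0% = median of test compound wells and 100% = reference inhibitor wells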
# GPR151 ag – activators of human GPR151 | Q8TDV0 | PathHunter beta-arrestin GPR151 cells, luminescence | activation, % at 11.2 µM | actives 1% (n = 650,000) | AID 1508602; in the data active = activation above about 4.9%;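 also: 0% = median of compound wells and 100% = cells with positive control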
# An asterisk follows results filed as active. Hits are enriched below; roughly 3.5% of the tested compounds scored in any of these assays.
SMILES,MITF primary,FBW7 activator,TEAD-YAP block,GPR151 ag
O=C(NC1CC1)c1ccc(CS(=O)(=O)c2ccc(Br)cc2)o1,8.3,0.0,-9.2,0.2
Cc1cccc(NC(c2ccc(Cl)cc2)c2ccc3cccnc3c2O)n1 (centres undefined),-1.5,-0.4,90.1*,-0.9
O=C1CCCc2c1sc1nc3n(c(=O)c21)CCCCC3,-2.5,-0.2,-44.2,-0.8
COc1ccc(/C=C2/NC(=O)N(c3cccc(Cl)c3)C2=O)cc1,-5.0,0.0,-12.4,-0.5
Cc1nn(-c2cccc(Cl)c2)c2nc(-c3ccncc3)cc(C(=O)O)c12,4.0,0.0,-4.7,2.3
c1cncc(Nc2nc(Nc3ccc(N4CCOCC4)cc3)c3[nH]cnc3n2)c1,2.6,-0.1,36.6*,1.0
Cc1ccc(S(=O)(=O)N2CCCCC2CCNC(=O)C(=O)NCCc2ccco2)cc1 (centres undefined),5.0,0.1,47.3*,0.2
CC1Cc2ccccc2N1C(=O)CN1CCc2ccccc2C1 (centres undefined),16.9,0.5,12.0,-2.0
Nc1ccc(-c2nc3ncc(Cl)cc3[nH]2)cc1,7.7,0.2,35.4*,-2.3
CCOC(=O)C[n+]1c(N)n(N)c2ccccc21,-2.5,-0.1,9.1,2.4
CCOC(=O)c1ccc(N2NC(=O)/C(=C/c3ccc([N+](=O)[O-])o3)C2=O)cc1,65.5*,-0.3,15.6,0.1
C=CCc1cc(OC)ccc1OCCCCN1CCOCC1,32.6,-0.2,-1.5,-0.9
COCCNC(=O)/C(C#N)=C/c1c(Oc2cc(C)cc(C)c2)nc2c(C)cccn2c1=O,18.9,-0.1,6.1,-1.2
COc1cc(N2C(=O)NC(=O)/C(=C\c3ccc(N(C)C)cc3)C2=O)cc(OC)c1OC,1.7,2.5*,2.4,-0.3
Oc1ccccc1/C=N/Nc1ccc(Cl)nn1,51.2*,-0.1,72.4*,0.4
Cc1ccc2[nH]c(=O)c3cc(C(=O)N4CCN(C)CC4)sc3c2c1,-1.1,0.0,-0.4,-0.2
O=C(c1ccco1)N1CCN(c2ncc(-c3ccc(CO)cc3)n3ccnc23)CC1,5.1,4.8*,38.8*,0.6
COc1ccccc1C(NC(=O)Cc1ccccc1)c1ccc2cccnc2c1O (centres undefined),22.4,-1.0,29.3,0.0
CCc1ccc(NC(c2ccccc2)P2(=O)OCCCO2)cc1 (centres undefined),4.5,0.0,-3.0,0.5
COc1ccc(C(NC(=O)c2ccccc2)c2ccc3cccnc3c2O)cc1 (centres undefined),45.9,-1.1,38.5*,-0.8
N/C(=N\OC(=O)c1ccccc1F)c1ccccn1,18.0,0.6,81.7*,-8.5
CN(Cc1ccccc1)S(=O)(=O)c1cc(C(=O)Nc2ccc(Br)cc2)ccc1F,-2.3,0.1,40.8*,1.0
O=C1CCCN1CCCNc1nc(Nc2cccnc2)nc2c1ncn2-c1ccsc1,-4.7,0.0,46.8*,-0.2
CS(=O)(=O)N1CCCCC1C(=O)N(Cc1ccccn1)c1nc2ccccc2s1 (centres undefined),-2.4,-0.2,-15.3,-0.6
COc1ccc(-c2cc(C(F)(F)F)n3ncc(C(=O)NCCCN4CCOCC4)c3n2)cc1OC,-3.0,-0.1,-10.9,-0.8
SMILES,MITF primary,FBW7 activator,TEAD-YAP block,GPR151 ag
Nc1c(C(=O)c2ccccc2)sc2nc3c(cc12)CCCC3,-19.2,0.0,39.8*,-1.4
CCOc1ccccc1/C=N\NC(=O)Cn1cnc2ccccc21,9.3,0.0,5.3,-0.5
CCN1CCN(c2ncn(-c3ccc(Nc4nccc(-c5cc(C#N)cc(N6CCOCC6)c5)n4)cc3)n2)CC1,4.0,-0.1,2.9,0.0
Cc1nnc(-c2ccc(N3CCc4ccccc4C3)c([N+](=O)[O-])c2)o1,22.0,-0.4,45.3*,1.4
O=C(O)Cc1ccc(N2C(=O)/C(=C\c3ccco3)SC2=S)cc1,75.8*,-0.9,6.2,-1.6
CC(=O)N1CCN(Cc2cc(C)ccc2C)CC1,0.9,0.1,8.0,1.2
Cc1nn(C)c(C)c1-c1nc(NCCCN2CCCC2=O)c2ncn(-c3ccsc3)c2n1,15.6,-0.1,55.9*,-0.7
Clc1nc2ncccc2nc1-c1ccccc1,-7.2,0.0,40.7*,0.6
C=CCOc1ccc(C(=O)N2CCn3c(nnc3C3CC3)C2)cc1,4.2,0.3,9.6,-0.9
N#Cc1ccc(N2CCc3ccccc3C2)c([N+](=O)[O-])c1,1.1,-0.3,-5.1,-0.1
Oc1ccc(-c2csc(Nc3ccc(Cl)cc3)n2)cc1O,-1.1,-0.3,-75.3,-1.2
COc1cc(C2C3=C(CCCC3=O)Nc3ccc4ncccc4c32)ccc1OC(C)=O (centres undefined),17.3,0.0,54.4*,1.2
CCOc1ccc(C(Nc2cc(C)ccn2)c2ccc3cccnc3c2O)cc1C (centres undefined),8.4,-0.3,85.6*,0.3
Cc1cccc(-n2ncc3c(Nc4cccc5c4CCCC5)ncnc32)c1,17.6,0.1,41.6*,0.5
